This note sets out measurements from PubChem BioAssay.

The structures appear in SMILES notation. The source made the active and inactive calls.

Assay [1] has as its system Plasmodium falciparum Sir2 (PF13_0152, Sir2A). The experiment in a line: Plasmodium falciparum Sir2A binding compounds – biochemical, small-molecule microarray, 635 nm fluorescence, primary screen (AID 1098).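 Note: score merges spot fluorescence intensity with its signal-to-noise ratio.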 Particulars: fluorescence 635 nm, higher = more signal.
Assay [2] is described as follows: probe aDKK1 binding to arrayed compounds – biochemical, biotinylated probe, 635/667 nm fluorescence, primary screen (AID 1099).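 Note: score merges 667nm spot fluorescence with signal to noise across triplicate slides.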 To be noted: small-molecule microarray, higher = more signal.
The nature of assay [3]: probe aCHRDL2 binding to arrayed compounds – biochemical, biotinylated probe, 635/667 nm fluorescence, primary screen (AID 1100). To be noted: small-molecule microarray, higher = more signal.
The nature of assay [4]: change in splice reporter luminescence, either direction, cell-based, HEK293, spliceosome inhibition project, primary screen (AID 1101).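 Note: HEK293 cells carrying a splicing-competent luciferase reporter gene; test concentration not given here.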 To be noted: HEK293 splicing luciferase reporter, 24 h, higher = more signal, called active from +8 up or from −8 down. Background: A reporter such as luciferase makes a cellular process visible.
Assay [5] addresses Fibroblast growth factor 10 (Homo sapiens) (UniProt O15520). In words: compounds binding fibroblast growth factor 10 – biochemical, small-molecule microarray, 635 nm fluorescence, primary screen (AID 1102). To be noted: FGF10 binding, fluorescence 635 nm, higher = more signal.
Assay [6] concerns glycogen synthase kinase-3 (GSK3A per assay name; protocol says GSK3B). The experiment in a line: compounds binding glycogen synthase kinase-3 – biochemical, small-molecule microarray, 635 nm fluorescence, GSK3A, primary screen (AID 1103). Note: the record names both GSK3A and GSK3B. To be noted: fluorescence 635 nm, higher = more signal.
Assay [7] addresses Epidermal growth factor receptor (Homo sapiens) (UniProt P00533). In words: compounds binding epidermal growth factor receptor – biochemical, small-molecule microarray, 635 nm fluorescence, primary screen (AID 1104).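 Note: score merges 667 nm emission intensity with spot signal to noise over triplicate slides.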 Particulars: EGFR binding, higher = more signal.
Assay [8] concerns the target Follistatin-related protein 3 (Homo sapiens) (UniProt O95633). The experiment in a line: compounds binding follistatin-related protein 3 – biochemical, small-molecule microarray, 635 nm fluorescence, primary screen (AID 1105).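 Note: score merges emission near 667 nm and signal to noise per printed spot across three slides.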 Particulars: FSTL3 binding, higher = more signal.
Assay [9] concerns the target Dickkopf-related protein 1 (Homo sapiens) (UniProt O94907). In words: small molecules binding DKK1 protein – biochemical, small-molecule microarray, 635 nm fluorescence scan, primary screen (AID 1106).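 Note: score merges emission near 667 nm with signal to noise over three replicate slides.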 Particulars: higher = more signal.
Assay [10] concerns Inhibin beta A chain (activin A). In words: small molecules binding activin A – biochemical, small-molecule microarray, 635 nm fluorescence scan, primary screen (AID 1107).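 Note: mouse activin A protein probed at 4.33 µg/mL on printed slides; score merges bound-protein fluorescence near 667 nm with spot signal-to-noise.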 To be noted: INHBA, higher = more signal.
Assay [11] concerns Human papillomavirus type 1a protein E7 (residues 44-93). In words: small molecules binding HPV E7 44-93 – biochemical, small-molecule microarray, residues 44-93, 635 nm fluorescence, primary screen (AID 1108).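 Note: E7 fragment applied at 1 µg/mL in TBST for 1 h at 4 C; score combines spot fluorescence with its signal to noise ratio.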 To be noted: fluorescence 635 nm, higher = more signal.
Assay [12] in a line: hepatitis C replication reporter changes, two-sided – Huh7 cells, luciferase reporter, HCV replication inhibitor project, primary screen (AID 1109).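 Note: huh7 hepatoma cells harbouring a luciferase neomycin HCV replicon reporter; luciferase luminescence as measure of HCV replicon replication; test concentration not given here.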 To be noted: Huh7 HCV replicon luciferase reporter, 48 h; higher = more signal.
Assay [13] deals with Left-right determination factor 2 (Homo sapiens) (UniProt O00292). The experiment in a line: small molecules binding LEFTY2 protein – biochemical, small-molecule microarray, 635 nm fluorescence scan, primary screen (AID 1110). Particulars: higher = more signal.
Left-right determination factor 2 (Homo sapiens), sequence (O00292 whole entry, looked up): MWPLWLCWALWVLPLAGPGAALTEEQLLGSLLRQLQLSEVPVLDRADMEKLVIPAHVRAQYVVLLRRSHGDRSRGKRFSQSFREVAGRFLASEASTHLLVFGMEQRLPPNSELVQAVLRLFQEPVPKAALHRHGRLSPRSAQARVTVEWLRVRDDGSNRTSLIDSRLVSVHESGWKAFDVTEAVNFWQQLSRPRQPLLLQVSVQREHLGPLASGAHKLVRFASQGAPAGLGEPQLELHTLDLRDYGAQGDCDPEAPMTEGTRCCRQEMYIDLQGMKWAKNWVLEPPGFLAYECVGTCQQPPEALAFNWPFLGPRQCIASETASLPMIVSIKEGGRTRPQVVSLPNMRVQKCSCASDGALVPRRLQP
Assay [14] concerns the target Calmodulin-1 (Homo sapiens) (UniProt P0DP23). The experiment in a line: small molecules binding calmodulin-1 with EGTA – biochemical, small-molecule microarray, Cy5-labelled CALM1, profiling panel (AID 1111).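 Note: labelled calmodulin applied in Tris saline Tween buffer holding calcium plus EGTA and DTT.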 To be noted: Cy5-CALM1 binding fluorescence, higher = more signal.
Assay [15] has the same target. In words: small molecules binding Ca-loaded calmodulin-1 – biochemical, small-molecule microarray, Cy5-labelled CALM1, plus calcium, artefact control for SMM control-protein annotation, profiling panel (AID 1112).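 Note: score merges spot fluorescence with signal to noise from triplicate slides.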 Particulars: Cy5-CALM1 binding fluorescence, higher = more signal.
The nature of assay [16]: probe aWnt5a binding to arrayed compounds – biochemical, biotinylated probe, 635/667 nm fluorescence, primary screen (AID 1113).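 Note: score merges 667 nm fluorescence intensity with signal-to-noise per printed feature.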 To be noted: small-molecule microarray, higher = more signal.
Assay [17] is described as follows: probe aShh binding to arrayed compounds – biochemical, biotinylated probe, 635/667 nm fluorescence, primary screen (AID 1114).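 Note: probe is biotin-labelled aShh protein from a stem cell growth factor screen; measures binding of labelled protein to compounds printed on the slide; score merges feature fluorescence at 667 nm with signal-to-noise.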 To be noted: small-molecule microarray, higher = more signal.
Assay [18] in a line: probe aNog binding to arrayed compounds – biochemical, biotinylated probe, 635/667 nm fluorescence, primary screen (AID 1115).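 Note: probe is biotinylated aNog protein used at 0.15 µg/mL for 1 h at 4 C; z-score combines 667 nm fluorescence of each spot with its signal to noise.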 Particulars: small-molecule microarray, higher = more signal.
For assay [19], the target named is Torsin-1A-interacting protein 1 (Homo sapiens) (UniProt Q5JTV8). The experiment in a line: compound microarray binding of lysate hLAP1 – cell lysate, small-molecule microarray, COS7 lysate, 635/667 nm fluorescence, primary screen (AID 1116). To be noted: 635 nm fluorescence, higher = more signal.
Torsin-1A-interacting protein 1 (Homo sapiens), sequence (Q5JTV8 whole entry, looked up): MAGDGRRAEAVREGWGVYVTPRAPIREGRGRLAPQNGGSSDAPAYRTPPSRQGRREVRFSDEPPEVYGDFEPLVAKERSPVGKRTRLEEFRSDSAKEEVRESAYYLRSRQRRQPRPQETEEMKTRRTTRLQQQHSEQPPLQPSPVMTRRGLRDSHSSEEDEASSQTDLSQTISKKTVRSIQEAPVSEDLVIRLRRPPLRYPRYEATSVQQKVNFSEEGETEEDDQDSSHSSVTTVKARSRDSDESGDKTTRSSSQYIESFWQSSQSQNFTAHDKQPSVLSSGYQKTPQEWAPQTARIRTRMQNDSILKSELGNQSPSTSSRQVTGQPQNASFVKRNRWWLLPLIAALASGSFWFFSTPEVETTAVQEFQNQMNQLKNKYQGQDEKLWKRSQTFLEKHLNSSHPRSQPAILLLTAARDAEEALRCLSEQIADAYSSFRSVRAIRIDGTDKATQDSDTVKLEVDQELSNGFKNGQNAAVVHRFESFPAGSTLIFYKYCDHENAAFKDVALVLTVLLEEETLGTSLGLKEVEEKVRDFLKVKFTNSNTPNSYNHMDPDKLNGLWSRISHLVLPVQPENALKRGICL
In assay [20] the target is Alpha-bungarotoxin (Bungarus multicinctus) (UniProt P60615). The experiment in a line: compounds binding labelled alpha-BTX control protein – biochemical, small-molecule microarray, Alexa647 label, 635/667 nm fluorescence, artefact control for SMM control protein annotation, profiling panel (AID 1117). To be noted: alpha-BTX-A647 binding fluorescence, higher = more signal.
Alpha-bungarotoxin (Bungarus multicinctus), sequence (P60615 whole entry, looked up): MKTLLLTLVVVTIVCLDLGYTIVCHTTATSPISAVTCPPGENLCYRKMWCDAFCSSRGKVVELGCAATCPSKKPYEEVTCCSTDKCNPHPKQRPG

Epidermal growth factor receptor (Homo sapiens), sequence (P00533 whole entry, looked up): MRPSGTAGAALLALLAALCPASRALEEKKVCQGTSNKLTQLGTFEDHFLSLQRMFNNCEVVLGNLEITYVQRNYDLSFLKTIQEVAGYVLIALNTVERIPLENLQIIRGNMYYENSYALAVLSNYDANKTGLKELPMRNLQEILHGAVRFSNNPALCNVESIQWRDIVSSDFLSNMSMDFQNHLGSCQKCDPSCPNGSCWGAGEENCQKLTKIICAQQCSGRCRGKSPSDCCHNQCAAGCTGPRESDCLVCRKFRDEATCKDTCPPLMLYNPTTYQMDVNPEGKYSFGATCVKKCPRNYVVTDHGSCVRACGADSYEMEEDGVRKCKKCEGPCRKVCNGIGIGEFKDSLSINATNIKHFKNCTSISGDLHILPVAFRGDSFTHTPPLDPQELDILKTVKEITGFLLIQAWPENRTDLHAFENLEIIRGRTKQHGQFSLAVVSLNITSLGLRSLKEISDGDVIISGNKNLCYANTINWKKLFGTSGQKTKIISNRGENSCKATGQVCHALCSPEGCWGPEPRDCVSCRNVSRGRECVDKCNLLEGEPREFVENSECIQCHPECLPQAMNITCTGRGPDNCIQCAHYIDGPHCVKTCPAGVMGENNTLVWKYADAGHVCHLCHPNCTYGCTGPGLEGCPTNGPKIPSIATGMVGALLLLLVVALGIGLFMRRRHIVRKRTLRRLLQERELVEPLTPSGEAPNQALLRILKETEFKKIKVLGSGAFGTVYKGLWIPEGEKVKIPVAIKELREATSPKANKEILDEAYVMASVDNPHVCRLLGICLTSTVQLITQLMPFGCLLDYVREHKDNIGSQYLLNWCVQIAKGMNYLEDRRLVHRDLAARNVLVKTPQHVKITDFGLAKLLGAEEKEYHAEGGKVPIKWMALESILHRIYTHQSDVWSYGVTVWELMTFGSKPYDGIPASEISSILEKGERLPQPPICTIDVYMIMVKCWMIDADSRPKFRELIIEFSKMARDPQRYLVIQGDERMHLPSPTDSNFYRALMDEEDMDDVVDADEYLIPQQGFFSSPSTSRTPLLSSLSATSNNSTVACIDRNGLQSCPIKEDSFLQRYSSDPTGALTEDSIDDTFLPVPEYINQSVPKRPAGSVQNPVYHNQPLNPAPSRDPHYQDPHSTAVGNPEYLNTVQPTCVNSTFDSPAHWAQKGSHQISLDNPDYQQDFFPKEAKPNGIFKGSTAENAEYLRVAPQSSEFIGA
Dickkopf-related protein 1 (Homo sapiens), sequence (O94907 whole entry, looked up): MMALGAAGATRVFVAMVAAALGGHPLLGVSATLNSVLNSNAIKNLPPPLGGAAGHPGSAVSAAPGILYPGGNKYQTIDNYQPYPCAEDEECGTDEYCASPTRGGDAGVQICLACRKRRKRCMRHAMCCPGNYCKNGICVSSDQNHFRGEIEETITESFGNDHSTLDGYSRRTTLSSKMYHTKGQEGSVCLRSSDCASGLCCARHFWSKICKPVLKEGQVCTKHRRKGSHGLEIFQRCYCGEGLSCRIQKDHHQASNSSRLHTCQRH
Follistatin-related protein 3 (Homo sapiens), sequence (O95633 whole entry, looked up): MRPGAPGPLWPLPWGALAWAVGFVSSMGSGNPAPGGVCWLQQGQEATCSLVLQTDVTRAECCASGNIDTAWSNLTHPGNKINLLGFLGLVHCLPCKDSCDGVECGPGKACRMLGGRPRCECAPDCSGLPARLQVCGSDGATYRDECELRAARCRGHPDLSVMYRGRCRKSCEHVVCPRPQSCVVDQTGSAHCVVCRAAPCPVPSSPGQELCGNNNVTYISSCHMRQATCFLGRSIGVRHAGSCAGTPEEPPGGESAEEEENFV
Fibroblast growth factor 10 (Homo sapiens), sequence (O15520 whole entry, looked up): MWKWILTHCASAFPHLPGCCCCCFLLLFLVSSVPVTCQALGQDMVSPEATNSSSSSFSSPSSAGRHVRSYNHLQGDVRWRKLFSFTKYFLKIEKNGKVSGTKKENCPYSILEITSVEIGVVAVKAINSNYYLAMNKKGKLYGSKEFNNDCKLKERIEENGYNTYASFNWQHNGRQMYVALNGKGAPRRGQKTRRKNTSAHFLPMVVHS

For the molecule `COc1ccc(C(O)C2C=CC3C(=O)N(C)C(=O)C3N2Nc2ccccc2)cc1` (stereo not given), the composite z-score in [1] was 0.454; in assay [2], -0.0205; in assay [3], 0.87; in assay [5], 0.663; in assay [6], 0.925; in assay [7] it was 0.468. The composite z-score in assay [8] is 0.441; in [9], 0.312; in [10], 0.979; in assay [11] it was 1.22; in assay [13], -0.132; in [14], 0.675. In addition, the composite z-score in assay [15] came to 0.283; in assay [16] it was 0.0792; in [17], 0.462; in assay [18] it was 1.76; in [19] it was 0.916; in assay [20], 1.38. Further, the results for the z-score in assay [4] and in assay [12] were -0.52 (inactive) and -1.14, respectively.

With `C[C@]12C(=O)N(CCO)[C@@H]3C(=O)N(c4ccc(Cl)cc4)CC=CC31O[C@@H]1/C=C\CCCOC(=O)C12` (stereo not given in full), the composite z-score is -0.617 in assay [1]; -0.128 in assay [2]; 0.776 in assay [3]; -1.04 in assay [5]; -1.31 in assay [6]; -1.51 in [7]. In addition, the composite z-score in [8] is -1.03; in assay [9], -1.53; in assay [10], 0.847; in assay [11], -0.576; in assay [13], -1.59; in assay [14], 0.409. In addition, the composite z-score is 0.186 in assay [15]; -0.18 in assay [16]; -0.154 in assay [17]; -0.153 in assay [18]; -0.759 in [19]; -0.181 in [20]. For the same molecule, the z-score is 0.178 (inactive) in assay [4] and -0.445 in assay [12].

`C=CCNC(=O)[C@H]1[C@@H]2C(=O)O[C@@H](c3ccccc3)[C@@H](c3ccccc3)N2[C@@H](c2ccc(O)cc2)[C@]12C(=O)Nc1ccccc12`: the composite z-score was 0.524 in assay [1]; 0.46 in [2]; 0.501 in assay [3]; 0.28 in assay [5]; -0.471 in assay [6]; -0.705 in assay [7]. For the same molecule, the composite z-score was -0.693 in [8]; -0.101 in assay [9]; 0.169 in assay [10]; 0.864 in assay [11]; -0.588 in [13]; 0.51 in [14]. Moreover, the composite z-score in assay [15] was 0.0876; in assay [16], -0.148; in [17] it was -0.0769; in assay [18], -0.0089; in assay [19], 1.33; in assay [20], 0.269. Besides, the z-score was -0.592 (inactive) in assay [4] and -0.462 in [12].

With `C=CCC(OC(C)=O)[C@@H]1[C@@H](N(Cc2ccc(-c3ccccc3)cc2)C(=O)Cc2ccc(OC)cc2)c2cc(OCCCO)ccc2N1C(=O)c1ccc2ccccc2c1` (stereo not given in full), the composite z-score in assay [1] was 0.0435; in assay [2], 0.0361; in assay [3], -0.002; in assay [5], -0.0566; in assay [6], -0.0533; in [7], -0.0792. Moreover, the composite z-score was 0.538 in [8]; -0.0863 in assay [9]; 1.17 in assay [10]; 0.242 in [11]; 0.215 in [13]; 0.106 in [14]. The composite z-score in assay [15] was 0.335; in [16], -0.122; in [17] it was -0.153; in assay [18], -0.57; in [19], 0.748; in [20], 0.284. In addition, the z-score was -0.147 (inactive) in assay [4] and -0.856 in [12].

As to `COc1ccc([Si](C)(C)[C@H]2[C@H](CC(=O)N3CCC[C@H]3CO)O[C@@]3(C(=O)N(C)c4ccccc43)[C@@H]2C)cc1`, the composite z-score was 0.364 in assay [1]; 0.214 in assay [2]; -0.159 in assay [3]; 0.105 in assay [5]; -0.102 in [6]; 0.335 in assay [7]. Moreover, the composite z-score is 0.705 in assay [8]; 0.588 in assay [9]; 1.48 in [10]; 0.442 in [11]; 0.239 in assay [13]; -0.13 in assay [14]. For the same molecule, the composite z-score in assay [15] was 0.297; in [16], -0.0721; in [17], -0.0368; in [18], -0.0094; in assay [19], 1.13; in [20] it was 0.557. The z-score was 0.361 (inactive) in [4] and -0.812 in assay [12].

Regarding `O=C1O[C@H](c2ccccc2)[C@H](c2ccccc2)N2[C@H]1[C@@H](C(=O)N1CCCCCCC1)[C@]1(C(=O)Nc3ccc(C#CCCO)cc31)[C@H]2c1ccc(O)cc1`, the composite z-score in assay [1] came out at 2.11; in [2], 2.97; in assay [3], 1.72; in assay [5], 1.67; in [6] it was 1.47; in [7], 1.99. Moreover, the composite z-score came to 1.74 in [8]; 2.7 in [9]; 1.96 in [10]; 1.52 in [11]; 1.69 in assay [13]; 3.02 in assay [14]. The composite z-score in [15] came out at 1.75; in assay [16], 1.62; in assay [17], 2.01; in assay [18] it was 0.939; in [19], 5.54; in [20], 4.23. In addition, the z-score in assay [4] is -0.547 (inactive); in assay [12] it was -0.637.
